Results on 40 compounds are retold here after PubChem BioAssay.

Records with an inconclusive call do not appear. Calls of active or inactive are those of the source. Cut-off not given; nearly all actives show AC50 up to about 26 µM.

The nature of the test: viability loss in pontine glioma line – cell-based, SU-DIPG-XXV, MIPE5.0, CellTiter-Glo, qHTS, dose response (AID 1347065).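 Further: cells exposed to compound for 48 hours before ATP readout.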 Particulars: CellTiter-Glo ATP luminescence. In general terms: In ATP-based viability assays light output follows the ATP content of the culture.
On to `CCO[C@@H]1OC(=O)C[C@@H]1NC(=O)[C@@H]1CCCN2C(=O)CC[C@H](NC(=O)c3nccc4ccccc34)C(=O)N12`, for which the outcome was inactive.

As to `O=C(Nc1ccc2c(c1)CCN(Cc1ncn[nH]1)C2)c1ccccc1-c1ccc(C(F)(F)F)cc1`, the result was inactive.

Regarding `CN1CCN(C(=O)[C@H]2[C@@H](C(=O)O)[C@H]3CC[C@@H]2O3)CC1`, the result was inactive.

As for `COC1CCC(N2C(=O)CNc3ncc(-c4ccc(C(C)(C)O)nc4)nc32)CC1` (stereo not given), the AC50 (usually the concentration giving half of the maximal activity seen) was 11.8 µM (active).

`CC[C@@H](Oc1cccc(CN(CCCOc2ccc(OC)cc2)c2nc3ccccc3o2)c1)C(=O)O`: the result was inactive.

With `C=CC(=O)Nc1cccc(C)c1Nc1ncc2cc(-c3c(Cl)c(OC)cc(OC)c3Cl)ccc2n1`, the AC50 is 9.34 µM (active).

Take `O=C(O)c1cnn(-c2nc3cc(OC(F)(F)F)c(Cl)cc3[nH]2)c1`: the result was inactive.

Regarding `Cc1cc(OCc2nnc(SC3CCCC3)n2-c2cccnc2)ccc1-c1ccc(S(C)(=O)=O)cc1`, the AC50 was 8.33 µM (active).

Consider `O=C(Nc1nccs1)C(c1cc(F)ccc1O)N1Cc2ccccc2C1=O` (stereo not given), for which the call was inactive.

On to `COCCNCc1ccc(-c2cc3nccc(Oc4ccc(NC(=S)NC(=O)Cc5ccc(F)cc5)cc4F)c3s2)nc1`, for which the AC50 was 4.17 µM (active).

In the case of `CC(C)[C@](O)(c1ccc2cc(OC(F)F)c(OC(F)F)cc2c1)c1cn[nH]n1`, the compound was called inactive.

Consider `FC(F)(F)c1ccc(CNc2ccc(Cc3c[nH]c4ncccc34)cn2)cc1`, for which the AC50 is 20.9 µM (active).

As to `CCn1c(=O)c(-c2ccc(Cl)cc2Cl)cc2cnc(Nc3ccc(N4CCNCC4)c(F)c3)nc21`, the AC50 was 0.59 µM (active).

Regarding `CN[C@@H](C)C(=O)N[C@H](C(=O)N1CCC[C@H]1c1nc(C(=O)c2ccc(F)cc2)cs1)C1CCCCC1`, the call was inactive.

`CC(=O)N1CCN(c2ccc(NC(=O)Cc3cnc(-c4ccnc(F)c4)c(C)c3)nc2)CC1`: the outcome was inactive.

Take `CCC(CC)CC1(C(=O)Nc2ccccc2SC(=O)C(C)C)CCCCC1`: the call was inactive.

Consider `CCCNC(=O)c1cn2ncnc(Nc3cc(C(=O)NC4CC4)ccc3C)c2c1C`, for which the result was inactive.

In the case of `COc1ccc(C(=O)N2CCN(C(=O)/C=C/c3ccc(Br)cc3)CC2)cc1`, the compound was classed as inactive.

For the compound `COC(=O)c1ccc([C@H]2c3[nH]c4ccccc4c3C[C@H](C(=O)OC)N2C(=O)CCl)cc1`, the AC50 was 5.25 µM (active).

Turning to `N=C(N)c1ccc2nc(-c3cc(CC(=O)N[C@@H](CC(=O)O)C(=O)O)cc(-c4cc(S(N)(=O)=O)ccc4O)c3O)[nH]c2c1`, the compound was called inactive.

For `CCCCCCCCCCCCCCCCOCCCOP(=O)(O)COC(CO)Cn1ccc(N)nc1=O` (stereo not given), the compound was called inactive.

Regarding `CC(C)C[C@@H]1NC(=O)[C@@H](C(C)C)NC(=O)[C@@H]2CCCN2C(=O)[C@@H](CC(=O)O)NC(=O)[C@@H](Cc2c[nH]c3ccccc23)NC1=O`, the outcome was inactive.

On to `Cc1cc(Nc2cc(N)ncn2)c(=O)n2c1C(=O)NC21CCCCC1`, for which the call was inactive.

For the compound `O=C(NCC(=O)N1CC[C@H](NC2CCC(O)(c3ccc(-c4ncccn4)cn3)CC2)C1)c1cccc(C(F)(F)F)c1` (stereo not given in full), the compound was classed as inactive.

Take `CC(C)(CO)n1cc(C(=O)c2cncc(NC(=O)Cc3ccc(Cl)cn3)c2)c2cnc(N)nc21`: the compound was classed as inactive.

In the case of `O=C(Nc1cccc(Cl)c1)Nc1ncc(CCNc2ncnc3ccsc23)s1`, the AC50 was 0.525 µM (active).

In the case of `O=C1OC2(CCC(C(=O)Nc3ccn(-c4ccccc4F)n3)CC2)c2cnccc21` (stereo not given), the call was inactive.

For the compound `Cc1ccc(-c2nn(C(C)(C)CNC(=O)c3ccncc3)c3ncnc(N)c23)cc1`, the AC50 is 13.2 µM (active).

As to `COc1cc2c(cc1OC)CN(CCc1ccc(-n3nnc(-c4cc(OC)c(OC)cc4NC(=O)c4cc(=O)c5ccccc5o4)n3)cc1)CC2`, the compound was called inactive.

As to `Cn1cc(-c2c[nH]c3ncnc(N4CCOCC4)c23)cn1`, the call was inactive.

For the compound `CC(C)(C)Sc1c(CC(C)(C)C(=O)O)n(Cc2ccc(Cl)cc2)c2ccc(OCc3ccc4ccccc4n3)cc12`, the AC50 was 20.9 µM (active).

With `CN1CCN(C2CCC(n3cc(-c4ccc(Oc5ccccc5)cc4)c4c(N)ncnc43)CC2)CC1` (stereo not given), the AC50 is 1.86 µM (active).

On to `CCN(CC)CCCC[C@H](NC(=O)[C@H](CC(C)C)NC(=O)[C@H](C)NC(=O)[C@H](Cc1ccccc1)NC(=O)c1ccc(C(C)(C)C)cc1)C(=O)N[C@@H](CO)C(=O)OC`, for which the compound was called inactive.

In the case of `C[C@@H](OC[C@@]1(c2ccccc2)CC[C@]2(CCC(=O)N2)CN1)c1cc(C(F)(F)F)cc(C(F)(F)F)c1`, the AC50 is 18.6 µM (active).

With `N[C@@H](CCC(=O)O)C(=O)N[C@@H](Cc1c[nH]c2ccccc12)C(=O)O`, the outcome was inactive.

Regarding `Cc1cc(C)c(S(=O)(=O)N(CCc2cccc(Br)c2)Cc2ccc(-c3cccc(S(C)(=O)=O)c3)cc2)c(C)c1`, the call was inactive.

Regarding `O=C(Cc1ccccc1)Nc1nnc(CCSCCc2nnc(NC(=O)Cc3ccccc3)s2)s1`, the AC50 was 11.8 µM (active).

Consider `C=CC(=O)N1CCC[C@H](n2c(=O)n(-c3ccc(Oc4ccccc4)cc3)c3c(N)ncnc32)C1`, for which the AC50 was 7.42 µM (active).

For `CNCCCOc1cc(F)c(-c2c(Cl)nc3ncnn3c2N[C@@H](C)C(F)(F)F)c(F)c1`, the AC50 is 0.118 µM (active).

On to `CCc1ccc2nc(Nc3cc(Cc4ccccc4)nc(NC4CCC(O)CC4)n3)sc2c1` (stereo not given), for which the AC50 is 18.6 µM (active).
